# According to the supplement of paper PMC10849652:
# About 8,800 targets were measured; listed, in parts, are those with a hit and a random draw of the rest. About 0.5% of all pairs of compound and target were hits. Values without a mark were called inactive.
# Compound: C[C@H](Nc1ncnc2nc[nH]c12)c1cc2cccc(Cl)c2c(=O)n1-c1ccccc1 [duvelisib]
# Assay: log2 fold change, soluble protein after heating vs DMSO (PISA); higher = thermal stabilisation; K562 lysate, 10 uM; active = over 0.2 and 3.5 SD of the protein, either way, in both replicates (recomputed)
# Method in brief: (§1)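 Dounce homogenisation of K562 pellets in PBS pH 7.4 with 1 mM MgCl2 produced a crude extract, used at 1 mg/mL protein. Exposure to 10 μM compound lasted 30 min, and aliquots were then heated for 3 min across 48°C-58°C, pooled and brought to 0.5% NP-40 at 4°C. The supernatant after 21,000xg for 90 min was quantified by TMTpro 16plex LC-MS/MS with channel sums equalised. Duplicate values are given as log-two fold change in thermal stability relative to solvent controls.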
# Chain of UniProt Q9Y285 (Q9Y285 whole entry, looked up): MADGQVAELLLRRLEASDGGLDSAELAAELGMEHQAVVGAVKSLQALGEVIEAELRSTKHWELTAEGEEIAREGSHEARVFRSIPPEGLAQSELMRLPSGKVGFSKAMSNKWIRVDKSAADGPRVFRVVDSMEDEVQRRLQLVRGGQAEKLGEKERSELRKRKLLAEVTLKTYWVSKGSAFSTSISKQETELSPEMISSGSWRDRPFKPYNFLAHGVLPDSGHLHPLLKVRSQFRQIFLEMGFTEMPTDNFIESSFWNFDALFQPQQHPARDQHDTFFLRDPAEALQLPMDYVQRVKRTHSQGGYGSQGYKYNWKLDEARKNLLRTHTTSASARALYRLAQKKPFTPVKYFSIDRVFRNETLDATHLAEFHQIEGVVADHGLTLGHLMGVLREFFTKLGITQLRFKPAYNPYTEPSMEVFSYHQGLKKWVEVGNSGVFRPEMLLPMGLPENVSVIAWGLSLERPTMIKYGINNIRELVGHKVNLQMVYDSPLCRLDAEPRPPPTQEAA
# Chain of UniProt P48507 (P48507 whole entry, looked up): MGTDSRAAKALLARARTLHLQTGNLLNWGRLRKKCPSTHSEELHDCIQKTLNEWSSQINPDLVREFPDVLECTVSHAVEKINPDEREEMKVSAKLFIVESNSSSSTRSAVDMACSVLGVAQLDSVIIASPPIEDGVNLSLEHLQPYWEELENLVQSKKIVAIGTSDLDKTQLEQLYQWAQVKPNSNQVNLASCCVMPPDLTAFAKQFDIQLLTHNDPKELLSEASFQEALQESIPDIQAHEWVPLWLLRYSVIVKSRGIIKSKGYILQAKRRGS
# Chain of UniProt Q9NVI1 (Q9NVI1 whole entry, looked up): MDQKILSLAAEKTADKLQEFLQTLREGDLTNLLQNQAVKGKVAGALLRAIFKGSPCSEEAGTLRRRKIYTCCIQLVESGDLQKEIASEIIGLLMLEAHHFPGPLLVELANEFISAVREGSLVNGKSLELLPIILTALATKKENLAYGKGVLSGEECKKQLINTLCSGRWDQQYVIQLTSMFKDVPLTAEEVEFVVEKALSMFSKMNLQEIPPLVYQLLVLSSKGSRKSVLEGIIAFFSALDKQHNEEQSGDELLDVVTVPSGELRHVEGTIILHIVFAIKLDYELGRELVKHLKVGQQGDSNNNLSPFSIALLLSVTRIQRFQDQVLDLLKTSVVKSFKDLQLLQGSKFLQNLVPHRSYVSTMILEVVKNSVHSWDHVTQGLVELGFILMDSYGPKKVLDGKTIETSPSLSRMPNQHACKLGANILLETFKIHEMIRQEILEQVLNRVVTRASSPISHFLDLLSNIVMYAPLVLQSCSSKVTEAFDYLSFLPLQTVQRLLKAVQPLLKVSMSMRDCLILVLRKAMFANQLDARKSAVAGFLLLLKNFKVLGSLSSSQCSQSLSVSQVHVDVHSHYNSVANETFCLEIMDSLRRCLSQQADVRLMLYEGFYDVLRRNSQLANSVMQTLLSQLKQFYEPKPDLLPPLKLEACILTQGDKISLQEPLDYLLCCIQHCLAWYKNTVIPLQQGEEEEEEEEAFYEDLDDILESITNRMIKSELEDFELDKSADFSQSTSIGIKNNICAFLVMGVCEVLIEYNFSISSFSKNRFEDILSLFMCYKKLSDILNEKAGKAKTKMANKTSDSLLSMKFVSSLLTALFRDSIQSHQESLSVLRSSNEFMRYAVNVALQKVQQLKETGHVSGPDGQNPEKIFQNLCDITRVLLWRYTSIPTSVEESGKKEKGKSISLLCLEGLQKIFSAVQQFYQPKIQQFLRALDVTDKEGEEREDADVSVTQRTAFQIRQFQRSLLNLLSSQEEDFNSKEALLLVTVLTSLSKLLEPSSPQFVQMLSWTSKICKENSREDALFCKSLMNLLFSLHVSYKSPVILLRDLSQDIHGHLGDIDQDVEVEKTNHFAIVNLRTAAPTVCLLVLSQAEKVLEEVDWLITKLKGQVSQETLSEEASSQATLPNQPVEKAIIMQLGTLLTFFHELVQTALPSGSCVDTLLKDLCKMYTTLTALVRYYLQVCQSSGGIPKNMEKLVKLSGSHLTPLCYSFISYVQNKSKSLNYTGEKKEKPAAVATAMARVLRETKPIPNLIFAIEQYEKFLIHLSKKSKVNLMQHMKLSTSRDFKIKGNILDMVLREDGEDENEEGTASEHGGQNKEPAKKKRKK
# Chain of UniProt Q9UJY4 (Q9UJY4 whole entry, looked up): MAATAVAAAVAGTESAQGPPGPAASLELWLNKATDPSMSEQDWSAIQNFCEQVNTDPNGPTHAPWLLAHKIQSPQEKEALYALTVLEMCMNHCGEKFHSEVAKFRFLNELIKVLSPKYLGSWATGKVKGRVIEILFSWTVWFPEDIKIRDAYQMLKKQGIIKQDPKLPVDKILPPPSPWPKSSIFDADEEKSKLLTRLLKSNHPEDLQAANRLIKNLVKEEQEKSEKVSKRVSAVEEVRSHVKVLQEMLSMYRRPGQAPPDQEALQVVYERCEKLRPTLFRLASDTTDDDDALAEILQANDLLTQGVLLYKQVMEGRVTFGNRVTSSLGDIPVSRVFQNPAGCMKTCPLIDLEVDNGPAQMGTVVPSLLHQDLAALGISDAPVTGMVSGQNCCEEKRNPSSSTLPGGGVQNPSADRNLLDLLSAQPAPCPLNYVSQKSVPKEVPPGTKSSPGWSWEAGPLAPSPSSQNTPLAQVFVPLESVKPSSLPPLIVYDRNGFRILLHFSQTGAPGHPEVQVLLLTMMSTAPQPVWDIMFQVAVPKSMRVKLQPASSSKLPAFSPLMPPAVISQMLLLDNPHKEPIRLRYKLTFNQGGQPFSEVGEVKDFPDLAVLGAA
# Chain of UniProt Q9NX74 (Q9NX74 whole entry, looked up): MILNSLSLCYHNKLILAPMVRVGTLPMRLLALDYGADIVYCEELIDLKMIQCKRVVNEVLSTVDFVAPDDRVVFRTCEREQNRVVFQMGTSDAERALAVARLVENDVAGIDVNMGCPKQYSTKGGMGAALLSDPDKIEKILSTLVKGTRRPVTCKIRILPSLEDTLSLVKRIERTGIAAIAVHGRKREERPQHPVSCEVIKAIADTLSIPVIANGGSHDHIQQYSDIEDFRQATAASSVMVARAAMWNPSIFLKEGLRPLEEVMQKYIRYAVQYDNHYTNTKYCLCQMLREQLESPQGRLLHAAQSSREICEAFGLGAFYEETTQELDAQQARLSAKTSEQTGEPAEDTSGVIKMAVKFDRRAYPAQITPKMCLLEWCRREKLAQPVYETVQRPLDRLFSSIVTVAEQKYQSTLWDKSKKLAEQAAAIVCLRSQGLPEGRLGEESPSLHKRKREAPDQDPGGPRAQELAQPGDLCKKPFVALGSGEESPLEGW
# Chain of UniProt Q7L8L6 (Q7L8L6 whole entry, looked up): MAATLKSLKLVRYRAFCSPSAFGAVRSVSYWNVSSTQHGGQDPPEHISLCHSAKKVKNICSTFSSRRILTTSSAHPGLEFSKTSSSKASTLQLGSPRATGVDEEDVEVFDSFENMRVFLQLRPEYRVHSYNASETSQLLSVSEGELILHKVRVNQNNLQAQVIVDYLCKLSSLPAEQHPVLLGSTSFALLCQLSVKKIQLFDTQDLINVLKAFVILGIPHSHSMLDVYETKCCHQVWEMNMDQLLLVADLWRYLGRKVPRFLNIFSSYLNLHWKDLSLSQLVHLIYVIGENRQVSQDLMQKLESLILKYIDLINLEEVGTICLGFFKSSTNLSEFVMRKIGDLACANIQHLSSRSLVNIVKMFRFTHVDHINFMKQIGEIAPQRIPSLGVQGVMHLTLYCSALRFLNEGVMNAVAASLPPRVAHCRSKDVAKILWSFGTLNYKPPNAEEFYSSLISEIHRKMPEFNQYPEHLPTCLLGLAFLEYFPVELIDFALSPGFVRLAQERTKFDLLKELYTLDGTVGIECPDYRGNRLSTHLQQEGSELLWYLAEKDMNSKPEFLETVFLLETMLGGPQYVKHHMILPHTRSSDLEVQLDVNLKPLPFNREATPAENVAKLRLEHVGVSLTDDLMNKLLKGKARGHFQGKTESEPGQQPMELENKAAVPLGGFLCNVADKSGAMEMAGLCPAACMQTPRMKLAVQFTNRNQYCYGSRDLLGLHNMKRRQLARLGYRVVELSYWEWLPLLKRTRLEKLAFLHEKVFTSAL
# Chain of UniProt Q9NPA8 (Q9NPA8 whole entry, looked up): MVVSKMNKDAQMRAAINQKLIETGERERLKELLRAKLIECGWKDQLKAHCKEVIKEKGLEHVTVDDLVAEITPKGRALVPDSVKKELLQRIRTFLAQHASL
# Chain of UniProt Q8WWZ3 (Q8WWZ3 whole entry, looked up): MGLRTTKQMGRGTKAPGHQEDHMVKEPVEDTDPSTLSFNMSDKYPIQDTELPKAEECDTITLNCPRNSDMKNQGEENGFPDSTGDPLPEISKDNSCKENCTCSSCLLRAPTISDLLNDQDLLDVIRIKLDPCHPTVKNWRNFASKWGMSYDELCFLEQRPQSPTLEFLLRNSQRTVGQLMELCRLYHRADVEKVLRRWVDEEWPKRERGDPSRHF
# Chain of UniProt Q9NYY8 (Q9NYY8 whole entry, looked up): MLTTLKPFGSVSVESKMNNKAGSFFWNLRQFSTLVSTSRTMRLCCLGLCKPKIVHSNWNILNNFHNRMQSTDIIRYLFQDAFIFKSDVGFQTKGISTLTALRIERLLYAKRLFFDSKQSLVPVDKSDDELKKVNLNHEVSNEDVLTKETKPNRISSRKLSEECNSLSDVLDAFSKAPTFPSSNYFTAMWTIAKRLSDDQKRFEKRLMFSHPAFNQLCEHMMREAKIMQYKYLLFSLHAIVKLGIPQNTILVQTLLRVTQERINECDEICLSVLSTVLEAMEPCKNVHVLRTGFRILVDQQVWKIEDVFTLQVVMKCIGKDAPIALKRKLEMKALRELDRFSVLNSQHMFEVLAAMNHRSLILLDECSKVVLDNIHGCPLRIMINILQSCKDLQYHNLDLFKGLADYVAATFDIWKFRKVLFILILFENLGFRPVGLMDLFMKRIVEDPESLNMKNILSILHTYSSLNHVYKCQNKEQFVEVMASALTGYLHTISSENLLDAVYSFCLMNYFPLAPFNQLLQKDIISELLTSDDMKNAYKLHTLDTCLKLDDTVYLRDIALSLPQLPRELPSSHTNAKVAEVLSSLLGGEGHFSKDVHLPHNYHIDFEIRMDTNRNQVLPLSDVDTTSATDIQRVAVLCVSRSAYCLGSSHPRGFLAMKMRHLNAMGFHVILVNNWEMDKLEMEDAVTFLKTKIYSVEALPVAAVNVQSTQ
row,Target,log2 fold change
1,FARSA (UniProt Q9Y285),0.056
2,FECH isoform 2 (UniProt P22830),-0.022
3,EBP (UniProt Q15125),-0.093
4,EP300 (UniProt Q09472),-0.037
5,EP400 isoform 5 (UniProt Q96L91),-0.036
6,ESRRA (UniProt P11474),0.088
7,DUS2 (UniProt Q9NX74),0.018
8,GCLM (UniProt P48507),0.016
9,GGT7 (UniProt Q9UJ14),0.011
10,EMP3 (UniProt P54852),0
11,FANCI (UniProt Q9NVI1),0.001
12,FAM118B (UniProt Q9BPY3),0.045
13,GFPT1 (UniProt Q06210),-0.002
14,FKBP1A (UniProt P62942),0.074
15,EDARADD (UniProt Q8WWZ3),0.015
16,FIBP (UniProt O43427),0.073
17,EHD2 (UniProt Q9NZN4),0.026
18,"FADS1, A0A0A0MR51",-0.029

row,Target,log2 fold change
1,GALNT2 (UniProt Q10471),-0.044
2,FASTKD5 (UniProt Q7L8L6),-0.042
3,FBLL1 (UniProt A6NHQ2),0.059
4,DTWD1 (UniProt Q8N5C7),0.06
5,GGA2 (UniProt Q9UJY4),-0.002
6,FYB1 isoform 3 (UniProt O15117),0.01
7,DYRK1A (UniProt Q13627),-0.021
8,DUS3L (UniProt Q96G46),-0.022
9,ERI1 (UniProt Q8IV48),-0.022
10,FBXO9 (UniProt Q9UK97),-0.012
11,ERBIN isoform 8 (UniProt Q96RT1),0.005
12,ENY2 (UniProt Q9NPA8),0.034
13,EEF1AKNMT (UniProt Q8N6R0),0.03
14,"EEF1A1, A0A087WVQ9",-0.021
15,ETHE1 (UniProt O95571),-0.011
16,FBXO22 (UniProt Q8NEZ5),-0.012
17,FASTKD2 (UniProt Q9NYY8),0.026
18,FBXO30 (UniProt Q8TB52),0.024

# Compound: Cc1cc(Nc2cc(CN3CCOCC3)c3nc(C)c(Cc4ccc(Cl)cc4F)n3n2)n[nH]1 [gandotinib]
# Assay: as above
# Method in brief: as §1
row,Target,log2 fold change
1,FARSA (UniProt Q9Y285),0.039
2,FECH isoform 2 (UniProt P22830),0.418
3,EBP (UniProt Q15125),0.1
4,EP300 (UniProt Q09472),-0.047
5,EP400 isoform 5 (UniProt Q96L91),-0.012
6,ESRRA (UniProt P11474),-0.115
7,DUS2 (UniProt Q9NX74),-0.051
8,GCLM (UniProt P48507),-0.004
9,GGT7 (UniProt Q9UJ14),0.033
10,EMP3 (UniProt P54852),0.351 (active)
11,FANCI (UniProt Q9NVI1),-0.199
12,FAM118B (UniProt Q9BPY3),-0.044
13,GFPT1 (UniProt Q06210),-0.066
14,FKBP1A (UniProt P62942),0.266
15,EDARADD (UniProt Q8WWZ3),0.074
16,FIBP (UniProt O43427),-0.031
17,EHD2 (UniProt Q9NZN4),-0.117
18,"FADS1, A0A0A0MR51",0.559 (active)

row,Target,log2 fold change
1,GALNT2 (UniProt Q10471),0.272 (active)
2,FASTKD5 (UniProt Q7L8L6),-0.193
3,FBLL1 (UniProt A6NHQ2),0.028
4,DTWD1 (UniProt Q8N5C7),-0.07
5,GGA2 (UniProt Q9UJY4),-0.131
6,FYB1 isoform 3 (UniProt O15117),-0.051
7,DYRK1A (UniProt Q13627),-0.012
8,DUS3L (UniProt Q96G46),-0.081
9,ERI1 (UniProt Q8IV48),-0.123
10,FBXO9 (UniProt Q9UK97),-0.141
11,ERBIN isoform 8 (UniProt Q96RT1),0.012
12,ENY2 (UniProt Q9NPA8),-0.386 (active)
13,EEF1AKNMT (UniProt Q8N6R0),-0.133
14,"EEF1A1, A0A087WVQ9",0.017
15,ETHE1 (UniProt O95571),0.016
16,FBXO22 (UniProt Q8NEZ5),-0.03
17,FASTKD2 (UniProt Q9NYY8),-0.049
18,FBXO30 (UniProt Q8TB52),-0.072
